Consider 20 molecules from PubChem BioAssay (EPA / NIEHS).

Where “and” joins values, the source holds several entries; their conditions need not be identical. Identical values can stand only once. Results filed as inconclusive are left out. Some structures have more than one record in an assay (separate samples or runs), and their calls can disagree. Calls of active or inactive are those of the source. Rule for the calls: active = hit-call score of the fitted dose curve at least 0.9, where 1 is the maximum; inconclusive = response in the unintended direction; inactive = score below 0.9.

Test [1] has as its target Glycogen synthase kinase-3 beta (Homo sapiens) (UniProt P49841). Kind of test: NVS_ENZ_hGSK3b: NovaScreen (NVS) Enzymatic Assay for human Glycogen Synthase Kinase-3 beta (GSK3b) (AID 2283165). In outline: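 Recombinant enzyme with specific fluorescent substrate, 1 h, product separated by electrophoretic mobility shift. Primary duplicate screen at 25 uM; actives (e.g. 30% inhibition) followed in singleton concentration-response to 50 uM. Signal loss fitted versus DMSO.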

The target of test [2] is human MAP Kinase-Activated Protein Kinase 2 (MAPKAPK2), MAPKAPK2 (gene 9261) (UniProt P49137). The test can be described thus: NVS_ENZ_hMAPKAPK2: NovaScreen (NVS) Enzymatic Assay for human MAP Kinase-Activated Protein Kinase 2 (MAPKAPK2) (AID 2283178). In outline: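 Cell-free recombinant human MAPKAPK2 activity measured by fluorescence with electrophoretic mobility shift separation of substrate and product, 1 hr after dosing. Loss of signal versus DMSO; primary screen at 25 uM, concentration-response up to 50 uM.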

Test [3] addresses human Matrix Metalloproteinase-3 (MMP3), MMP3 (gene 4314) (UniProt P08254). Kind of test: NVS_ENZ_hMMP3: NovaScreen (NVS) Enzymatic Assay for human Matrix Metalloproteinase-3 (MMP3) (AID 2283185). In outline: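 Cell-free recombinant human MMP3 activity, fluorescence intensity read 1 h after dosing. Primary screen duplicate at 25 uM, actives retested in concentration series; loss of signal vs DMSO baseline.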

The target in test [4] is human Mitogen- and Stress-activated Protein Kinase-1 (Msk1), RPS6KA5 (gene 9252) (UniProt O75582). Kind of test: NVS_ENZ_hMsk1: NovaScreen (NVS) Enzymatic Assay for human Mitogen- and Stress-activated Protein Kinase-1 (Msk1) (AID 2283187). In outline:
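Recombinant kinase with fluorescent substrate; product separated by electrophoretic mobility shift, read 1 h after dosing. Screened in duplicate at 25 uM; hits (e.g. ≥30% inhibition) tested in concentration–response up to 50 uM. DMSO baseline.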

Test [5] deals with human IkappaB Kinase alpha (IKKa), CHUK (gene 1147) (UniProt O15111). The test can be described thus: NVS_ENZ_hIKKa: NovaScreen (NVS) Enzymatic Assay for human IkappaB Kinase alpha (IKKa) (AID 2283167). In outline:
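Cell-free recombinant human IKKa with fluorescent substrate, product separated by electrophoretic mobility shift; read 1 hour after dosing. Primary screen duplicate at 25 uM, actives then concentration-response up to 50 uM; loss of signal relative to DMSO.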

The target of test [6] is Mitogen-activated protein kinase 3 (Homo sapiens) (UniProt P27361). Kind of test: NVS_ENZ_hMAPK3: NovaScreen (NVS) Enzymatic Assay for human Mitogen-Activated Protein Kinase 3 (MAPK 3) (AID 2283177). In outline: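 Cell-free enzymatic assay with recombinant protein and specific substrate; fluorescence and electrophoretic mobility shift read-out 1 h after dosing. Primary screen duplicate at 25 uM; actives then run in concentration-response up to 50 uM, loss of signal versus DMSO.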

The target in test [7] is human Matrix Metalloproteinase-7 (MMP7), MMP7 (gene 4316) (UniProt P09237). Kind of test: NVS_ENZ_hMMP7: NovaScreen (NVS) Enzymatic Assay for human Matrix Metalloproteinase-7 (MMP7) (AID 2283183). In outline:
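Cell-free fluorescence enzymatic assay read 1 h after compound addition, activity loss analyzed against DMSO. Primary duplicate testing at 25 uM; compounds meeting threshold rerun in singleton concentration-response up to 50 uM.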

Test [8] deals with human Matrix Metalloproteinase-9 (MMP9), MMP9 (gene 4318) (UniProt P14780). Kind of test: NVS_ENZ_hMMP9: NovaScreen (NVS) Enzymatic Assay for human Matrix Metalloproteinase-9 (MMP9) (AID 2283190).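 Note: cell-free recombinant MMP9 protease activity read by fluorescent substrate signal; active means inhibition seen as loss of fluorescence signal versus DMSO.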 In outline: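 Cell-free fluorescence-intensity enzyme activity assay using extracted protein, read 1 h after dosing. Loss of signal versus DMSO baseline indicates inhibition; primary screen in duplicate at 25 uM, actives followed up in concentration series.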

Test [9] addresses human Fibroblast Growth Factor Receptor 1 (FGFR1), FGFR1 (gene 2260) (UniProt P11362). Kind of test: NVS_ENZ_hFGFR1: NovaScreen (NVS) Enzymatic Assay for human Fibroblast Growth Factor Receptor 1 (FGFR1) (AID 2283159).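 For AC50: hits lower the signal so potencies describe inhibitors of the kinase.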 In outline: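 Cell-free recombinant kinase with fluorescent substrate, product separated by electrophoretic mobility shift; read 1 hour after dosing, loss of signal relative to DMSO. Initial screen in duplicate at 25 uM, actives followed in concentration series.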

Test [10] concerns the target Histone deacetylase 3 (Homo sapiens) (UniProt O15379). The test can be described thus: NVS_ENZ_hHDAC3: NovaScreen (NVS) Enzymatic Assay for human Histone Deacetylase 3 (HDAC3) (AID 2283163). In outline: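 Recombinant human HDAC3 with fluorescent substrate, 1 h after dosing; product separated from substrate by electrophoretic mobility shift and read by fluorescence. Primary screen at 25 uM in duplicate; actives (e.g. ≥30% inhibition) retested in concentration-response up to 50 uM.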

Test [11] deals with human Janus Kinase 2 (Jak2), JAK2 (gene 3717) (UniProt O60674). Kind of test: NVS_ENZ_hJak2: NovaScreen (NVS) Enzymatic Assay for human Janus Kinase 2 (Jak2) (AID 2283169). In outline:
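Cell-free recombinant human JAK2 enzyme activity assay, fluorescence/electrophoretic mobility shift read 1 h after dosing. Screened in duplicate at 25 uM, then concentration-response up to 50 uM; activity as signal loss relative to DMSO.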

Test [12] has as its target human NIMA (Never In Mitosis Gene A)-Related Kinase 2 (NEK2), NEK2 (gene 4751) (UniProt P51955). The test can be described thus: NVS_ENZ_hNEK2: NovaScreen (NVS) Enzymatic Assay for human NIMA (Never In Mitosis Gene A)-Related Kinase 2 (NEK2) (AID 2283188). In outline: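 Cell-free NEK2 enzyme activity after 1 h exposure, read by fluorescence with electrophoretic mobility shift separating substrate and product. Primary screen in duplicate at 25 uM; actives then run as concentration series. Loss of signal versus DMSO scored.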

The target in test [13] is human Matrix Metalloproteinase-2 (MMP2), MMP2 (gene 4313) (UniProt P08253). The test can be described thus: NVS_ENZ_hMMP2: NovaScreen (NVS) Enzymatic Assay for human Matrix Metalloproteinase-2 (MMP2) (AID 2283184). In outline: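 Cell-free recombinant MMP2 activity with a fluorescent substrate, read 1 h after dosing. Primary screen in duplicate at 25 uM; actives then run in concentration series; loss of signal fitted versus DMSO.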

The target of test [14] is human Insulin Receptor (InsR), INSR (gene 3643) (UniProt P06213). Kind of test: NVS_ENZ_hInsR: NovaScreen (NVS) Enzymatic Assay for human Insulin Receptor (InsR) (AID 2283168). In outline: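 Fluorescent substrate phosphorylation by recombinant kinase, product resolved by electrophoretic mobility shift, read 1 h after dosing. Screened in duplicate at 25 uM; hits (e.g., 30% inhibition) run in concentration-response to 50 uM; DMSO as baseline.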

Test [15] has as its target human Mitogen-Activated Protein Kinase 1 (MAPK 1), MAPK1 (gene 5594) (UniProt P28482). Kind of test: NVS_ENZ_hMAPK1: NovaScreen (NVS) Enzymatic Assay for human Mitogen-Activated Protein Kinase 1 (MAPK 1) (AID 2283175). In outline: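 Cell-free recombinant human MAPK1 enzymatic assay, fluorescence/electrophoretic mobility shift read at 1 h; loss of signal vs DMSO. Primary screen in duplicate at 25 uM; actives (e.g. ≥30% inhibition) run as concentration-response up to 50 uM.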

For test [16], the target named is human p21 Activated Kinase 4 (PAK4), PAK4 (gene 10298) (UniProt O96013). Kind of test: NVS_ENZ_hPAK4: NovaScreen (NVS) Enzymatic Assay for human p21 Activated Kinase 4 (PAK4) (AID 2283189). In outline: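 Cell-free recombinant human PAK4 activity assay; fluorescent substrate and product separated by electrophoretic mobility shift, read 1 h after dosing. Initially tested in duplicate at 25 uM, relative to DMSO baseline.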

Chain of Glycogen synthase kinase-3 beta (Homo sapiens) (P49841 whole entry, looked up): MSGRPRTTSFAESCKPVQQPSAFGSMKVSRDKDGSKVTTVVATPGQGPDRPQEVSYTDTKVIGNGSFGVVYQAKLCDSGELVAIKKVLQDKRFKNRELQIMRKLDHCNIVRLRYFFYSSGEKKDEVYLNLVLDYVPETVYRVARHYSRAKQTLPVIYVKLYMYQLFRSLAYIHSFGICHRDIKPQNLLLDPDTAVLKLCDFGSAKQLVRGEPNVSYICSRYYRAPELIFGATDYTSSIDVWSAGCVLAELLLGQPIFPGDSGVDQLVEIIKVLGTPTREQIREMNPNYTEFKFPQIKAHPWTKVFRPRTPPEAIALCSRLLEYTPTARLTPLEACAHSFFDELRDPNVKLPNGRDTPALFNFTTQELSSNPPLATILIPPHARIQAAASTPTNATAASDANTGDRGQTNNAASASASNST
Chain of human Matrix Metalloproteinase-9 (MMP9), MMP9 (gene 4318) (P14780 whole entry, looked up): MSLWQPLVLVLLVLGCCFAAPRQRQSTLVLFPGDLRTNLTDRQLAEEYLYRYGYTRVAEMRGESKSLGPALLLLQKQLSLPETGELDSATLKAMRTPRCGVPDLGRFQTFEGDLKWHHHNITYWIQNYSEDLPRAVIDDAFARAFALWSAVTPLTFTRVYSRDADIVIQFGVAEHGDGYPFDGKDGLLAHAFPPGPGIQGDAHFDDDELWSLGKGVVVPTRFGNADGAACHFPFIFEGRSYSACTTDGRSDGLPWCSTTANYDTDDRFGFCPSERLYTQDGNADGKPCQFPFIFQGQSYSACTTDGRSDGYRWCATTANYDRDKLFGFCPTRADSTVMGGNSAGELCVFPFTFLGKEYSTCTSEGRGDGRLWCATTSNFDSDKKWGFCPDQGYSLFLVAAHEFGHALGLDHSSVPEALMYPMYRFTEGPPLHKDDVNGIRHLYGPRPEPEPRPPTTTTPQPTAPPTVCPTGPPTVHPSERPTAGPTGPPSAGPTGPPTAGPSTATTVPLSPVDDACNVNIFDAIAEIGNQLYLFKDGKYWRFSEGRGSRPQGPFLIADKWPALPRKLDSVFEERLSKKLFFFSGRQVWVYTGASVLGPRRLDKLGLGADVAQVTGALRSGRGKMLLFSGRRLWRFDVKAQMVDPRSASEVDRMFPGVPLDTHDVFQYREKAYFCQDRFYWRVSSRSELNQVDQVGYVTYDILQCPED
Chain of human Fibroblast Growth Factor Receptor 1 (FGFR1), FGFR1 (gene 2260) (P11362 whole entry, looked up): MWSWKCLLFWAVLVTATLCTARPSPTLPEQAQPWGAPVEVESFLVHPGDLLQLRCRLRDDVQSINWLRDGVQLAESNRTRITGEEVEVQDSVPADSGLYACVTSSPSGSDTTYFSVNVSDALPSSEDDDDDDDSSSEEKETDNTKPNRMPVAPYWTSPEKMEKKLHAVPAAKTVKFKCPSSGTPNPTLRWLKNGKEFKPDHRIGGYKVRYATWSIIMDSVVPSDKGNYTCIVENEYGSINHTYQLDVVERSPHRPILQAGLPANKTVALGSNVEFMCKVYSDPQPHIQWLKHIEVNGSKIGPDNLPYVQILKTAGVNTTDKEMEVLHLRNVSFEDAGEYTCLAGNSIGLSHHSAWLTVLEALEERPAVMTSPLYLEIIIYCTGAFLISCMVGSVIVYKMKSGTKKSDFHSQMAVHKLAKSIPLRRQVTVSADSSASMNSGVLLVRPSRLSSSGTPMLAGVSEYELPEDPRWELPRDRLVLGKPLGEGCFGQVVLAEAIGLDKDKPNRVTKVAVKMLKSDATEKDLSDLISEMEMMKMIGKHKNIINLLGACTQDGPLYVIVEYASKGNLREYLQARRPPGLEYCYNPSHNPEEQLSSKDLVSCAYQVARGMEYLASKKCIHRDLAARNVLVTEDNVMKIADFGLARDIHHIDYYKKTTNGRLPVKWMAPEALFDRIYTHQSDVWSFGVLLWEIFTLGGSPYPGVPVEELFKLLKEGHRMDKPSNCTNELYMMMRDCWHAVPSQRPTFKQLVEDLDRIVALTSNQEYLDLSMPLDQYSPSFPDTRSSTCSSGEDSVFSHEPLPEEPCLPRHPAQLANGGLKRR
Chain of human IkappaB Kinase alpha (IKKa), CHUK (gene 1147) (O15111 whole entry, looked up): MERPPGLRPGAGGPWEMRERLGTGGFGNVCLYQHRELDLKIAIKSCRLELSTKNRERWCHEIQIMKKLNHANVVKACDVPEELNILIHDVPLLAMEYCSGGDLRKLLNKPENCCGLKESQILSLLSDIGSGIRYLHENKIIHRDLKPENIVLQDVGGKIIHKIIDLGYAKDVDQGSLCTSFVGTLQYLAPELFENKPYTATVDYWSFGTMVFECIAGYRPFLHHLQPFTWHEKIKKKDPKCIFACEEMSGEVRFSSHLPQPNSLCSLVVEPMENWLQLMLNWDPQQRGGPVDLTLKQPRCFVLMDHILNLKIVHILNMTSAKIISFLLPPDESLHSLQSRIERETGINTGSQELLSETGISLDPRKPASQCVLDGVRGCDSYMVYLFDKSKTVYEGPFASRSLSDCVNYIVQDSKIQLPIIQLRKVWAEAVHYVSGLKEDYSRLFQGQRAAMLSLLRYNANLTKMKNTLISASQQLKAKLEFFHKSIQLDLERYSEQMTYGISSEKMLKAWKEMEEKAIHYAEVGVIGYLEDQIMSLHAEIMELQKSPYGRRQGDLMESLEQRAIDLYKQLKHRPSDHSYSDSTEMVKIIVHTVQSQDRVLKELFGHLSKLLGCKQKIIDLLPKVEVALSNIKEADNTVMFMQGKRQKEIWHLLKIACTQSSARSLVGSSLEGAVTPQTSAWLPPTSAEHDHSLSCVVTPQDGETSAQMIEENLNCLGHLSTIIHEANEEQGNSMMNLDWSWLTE
Chain of Mitogen-activated protein kinase 3 (Homo sapiens) (P27361 whole entry, looked up): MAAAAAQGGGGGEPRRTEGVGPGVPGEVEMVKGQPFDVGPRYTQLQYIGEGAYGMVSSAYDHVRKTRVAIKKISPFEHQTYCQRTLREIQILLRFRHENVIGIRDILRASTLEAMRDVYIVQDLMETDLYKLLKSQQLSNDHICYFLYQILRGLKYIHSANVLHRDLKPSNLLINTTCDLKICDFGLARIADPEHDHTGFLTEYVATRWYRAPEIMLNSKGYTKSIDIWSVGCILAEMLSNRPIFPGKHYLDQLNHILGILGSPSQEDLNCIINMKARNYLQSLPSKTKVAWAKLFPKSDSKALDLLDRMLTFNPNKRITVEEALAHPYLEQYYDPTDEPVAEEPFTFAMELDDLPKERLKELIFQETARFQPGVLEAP
Chain of human Matrix Metalloproteinase-3 (MMP3), MMP3 (gene 4314) (P08254 whole entry, looked up): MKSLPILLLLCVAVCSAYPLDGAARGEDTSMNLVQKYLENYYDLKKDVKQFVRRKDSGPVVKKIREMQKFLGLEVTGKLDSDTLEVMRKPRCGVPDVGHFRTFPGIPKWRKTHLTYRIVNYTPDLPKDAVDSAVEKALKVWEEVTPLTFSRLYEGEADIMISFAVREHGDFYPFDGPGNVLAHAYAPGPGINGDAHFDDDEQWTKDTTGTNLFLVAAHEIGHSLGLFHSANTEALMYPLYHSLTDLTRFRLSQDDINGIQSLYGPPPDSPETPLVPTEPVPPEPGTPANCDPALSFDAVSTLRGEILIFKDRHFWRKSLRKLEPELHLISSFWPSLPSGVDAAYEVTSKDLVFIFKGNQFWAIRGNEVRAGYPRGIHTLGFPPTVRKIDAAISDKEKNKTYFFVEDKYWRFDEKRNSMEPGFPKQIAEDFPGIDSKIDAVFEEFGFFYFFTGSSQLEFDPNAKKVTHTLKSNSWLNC
Chain of human Matrix Metalloproteinase-7 (MMP7), MMP7 (gene 4316) (P09237 whole entry, looked up): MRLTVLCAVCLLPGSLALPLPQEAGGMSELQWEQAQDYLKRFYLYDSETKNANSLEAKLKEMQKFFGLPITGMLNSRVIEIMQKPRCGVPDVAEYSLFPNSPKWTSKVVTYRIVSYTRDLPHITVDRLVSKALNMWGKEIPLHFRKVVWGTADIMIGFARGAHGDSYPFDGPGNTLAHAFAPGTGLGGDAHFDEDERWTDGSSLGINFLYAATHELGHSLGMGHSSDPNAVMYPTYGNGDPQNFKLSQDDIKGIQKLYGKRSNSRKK
Chain of human Matrix Metalloproteinase-2 (MMP2), MMP2 (gene 4313) (P08253 whole entry, looked up): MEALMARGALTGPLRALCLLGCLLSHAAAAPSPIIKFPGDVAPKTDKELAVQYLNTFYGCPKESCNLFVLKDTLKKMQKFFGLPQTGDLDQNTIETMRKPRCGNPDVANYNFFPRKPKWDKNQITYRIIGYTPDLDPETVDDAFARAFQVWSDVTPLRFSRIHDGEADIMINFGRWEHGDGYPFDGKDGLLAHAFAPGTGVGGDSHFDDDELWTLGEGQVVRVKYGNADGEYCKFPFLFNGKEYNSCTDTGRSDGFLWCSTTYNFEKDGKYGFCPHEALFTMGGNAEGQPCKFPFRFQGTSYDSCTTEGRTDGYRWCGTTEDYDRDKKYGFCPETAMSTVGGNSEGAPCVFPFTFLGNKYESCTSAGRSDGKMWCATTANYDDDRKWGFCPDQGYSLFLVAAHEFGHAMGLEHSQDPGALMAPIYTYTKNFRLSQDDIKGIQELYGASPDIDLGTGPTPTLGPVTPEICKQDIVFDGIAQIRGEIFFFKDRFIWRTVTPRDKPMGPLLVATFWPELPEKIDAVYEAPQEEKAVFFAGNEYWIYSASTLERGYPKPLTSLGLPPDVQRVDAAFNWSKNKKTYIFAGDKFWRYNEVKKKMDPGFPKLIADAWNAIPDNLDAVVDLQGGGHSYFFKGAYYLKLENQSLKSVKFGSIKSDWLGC
Chain of human NIMA (Never In Mitosis Gene A)-Related Kinase 2 (NEK2), NEK2 (gene 4751) (P51955 whole entry, looked up): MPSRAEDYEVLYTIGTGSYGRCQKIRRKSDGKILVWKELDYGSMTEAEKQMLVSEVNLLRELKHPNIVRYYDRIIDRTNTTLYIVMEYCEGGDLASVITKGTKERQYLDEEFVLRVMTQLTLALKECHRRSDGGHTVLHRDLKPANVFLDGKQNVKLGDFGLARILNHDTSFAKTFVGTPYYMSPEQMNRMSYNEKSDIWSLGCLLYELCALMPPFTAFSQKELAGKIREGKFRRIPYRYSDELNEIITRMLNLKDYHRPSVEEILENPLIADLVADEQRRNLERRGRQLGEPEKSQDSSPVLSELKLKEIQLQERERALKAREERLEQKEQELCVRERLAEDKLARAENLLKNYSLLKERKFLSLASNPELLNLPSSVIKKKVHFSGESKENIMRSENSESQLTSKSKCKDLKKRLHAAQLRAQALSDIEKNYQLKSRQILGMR

For the molecule `Nc1c(Cl)cc([N+](=O)[O-])cc1Cl`, the outcome in test [1], in [2], in [3] and in test [4] was inactive. With `COc1cccc(C(=O)NN(C(=O)c2cc(C)cc(C)c2)C(C)(C)C)c1C`, the result in [5] was inactive. Turning to `COc1ccc(C(=CC(=O)N2CCOCC2)c2ccc(Cl)cc2)cc1OC`, the molecule was called inactive in test [6].

Broadly, the AC50 is the concentration giving half of the maximal activity seen. On to `CCOP(=O)(OCC)Oc1cc(C)nc(C(C)C)n1`, for which, in test [7], the AC50 was 11.8 µM (active). Further, the molecule was classed as inactive in test [3]. Turning to `COP(=O)(OC)SCn1c(=O)oc2cc(Cl)cnc21`, the molecule was called inactive in test [8]. Consider `CC1=NNC(=O)N(/N=C/c2cccnc2)C1`, for which the AC50 in [1] was 32.8 µM (active). Also, the molecule was called inactive in test [3]. `CCOC(=O)COc1cc(-c2nn(C)c(OC(F)F)c2Cl)c(F)cc1Cl`: in test [9], the result was inactive.

Turning to `O=C(O)c1cc(Oc2ccc(C(F)(F)F)cc2Cl)ccc1[N+](=O)[O-]`, the result in test [8] was inactive.

`O=c1ccc(=O)[nH][nH]1`: in [10], the AC50 was 14.5 µM (active). In addition, the result in test [11] was inactive.

Turning to `CCC(CC)Nc1c([N+](=O)[O-])cc(C)c(C)c1[N+](=O)[O-]`, the molecule was classed as inactive in [5]. For `CNC(=O)Oc1cccc2c1OC(C)(C)O2`, the AC50 in test [7] is 6.07 µM (active). For the molecule `CNC(=O)ON=C(C)SC`, in test [12], the result was inactive. On to `Cc1ccn2nc(S(=O)(=O)Nc3c(F)cccc3F)nc2n1`, for which the molecule was classed as inactive in [6], in test [13] and in [8].

Take `CC(C)N(C(=O)SCC(Cl)=C(Cl)Cl)C(C)C`: the molecule was called inactive in test [5]. For `CN(C)C(=O)Nc1cccc(C(F)(F)F)c1`, the call in [6] was inactive. For `CCc1cnc(C2=NC(C)(C(C)C)C(=O)N2)c(C(=O)O)c1` (configuration not stated), in [7], the AC50 was 8.62 µM (active). As for `CCCOCC(=Nc1ccc(Cl)cc1C(F)(F)F)n1ccnc1`, in test [8], the call was inactive. As to `CCNc1nc(Cl)nc(NC(C)(C)C#N)n1`, the molecule was classed as inactive in test [1] and in [14]. Regarding `CCOC(=O)CC(SP(=O)(OC)OC)C(=O)OCC` (configuration not stated), the molecule was called inactive in [13] and in test [8]. In the case of `CN(C)[C@@H]1C(=O)C(C(N)=O)=C(O)[C@@]2(O)C(=O)C3=C(O)c4c(O)cccc4[C@@](C)(O)[C@H]3[C@H](O)[C@@H]12`, the AC50 in test [9] is 5.86 µM (active) and 7.55 µM (active); in [15], 15 µM (active); in test [6] it was 19.1 µM (active); in test [16], 9.28 µM (active). The molecule was called inactive in [9], in test [6], in test [7] and in test [16].
